Consider six compounds from PubChem BioAssay (EPA / NIEHS).

Read-out in assay [1]: Interleukin-6 (IL6), IL6 (gene 3569)
Nature of the assay: BSK_CASM3C_IL6: BioMAP Diversity Plus: CASM3C Assay for Interleukin-6 (IL6) Biomarker Activity for (AID 2283040). Conditions: primary human coronary artery smooth muscle cells; actives raise or lower the signal.

Read-out in assay [2]: Tissue plasminogen activator (tPA), PLAT (gene 5327)
The assay is described as follows: BSK_BE3C_tPA: BioMAP Diversity Plus: BE3C Assay for Tissue plasminogen activator (tPA) Biomarker Activity (AID 2283041).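 Note: tPA level quantified by ELISA one day after compound addition.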 Conditions: primary human bronchial epithelial cells; actives raise or lower the signal. In a few lines:
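Human primary bronchial epithelial cells were dosed with chemical and tPA biomarker levels measured by ELISA 24 hours later. Activity was fitted bidirectionally against DMSO as negative control and baseline.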

Read-out in assay [3]: Interleukin-8 (IL8), CXCL8 (gene 3576)
The assay is described as follows: BSK_CASM3C_IL8: BioMAP Diversity Plus: CASM3C Assay for Interleukin-8 (IL8) Biomarker Activity (AID 2283042).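 Note: IL-8 protein level quantified by ELISA.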 The conditions noted are these: primary human coronary artery smooth muscle cells; actives raise or lower the signal.

Read-out in assay [4]: Human Leukocyte Antigen - DR isotype (HLADR), HLA-DRA (gene 3122)
Nature of the assay: BSK_CASM3C_HLADR: BioMAP Diversity Plus: CASM3C Assay for Human Leukocyte Antigen - DR isotype (HLADR) Biomarker Activity (AID 2283043).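 Note: cell-surface HLA-DR protein level quantified by ELISA.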 The conditions noted are these: primary human coronary artery smooth muscle cells; actives raise or lower the signal.

Read-out in assay [5]: Macrophage colony-stimulating factor (MCSF), CSF1 (gene 1435)
The assay is described as follows: BSK_CASM3C_MCSF: BioMAP Diversity Plus: CASM3C Assay for Macrophage colony-stimulating factor (MCSF) Biomarker Activity (AID 2283044).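 Note: M-CSF protein amount quantified by ELISA after 24 h exposure.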 The conditions noted are these: primary human coronary artery smooth muscle cells; actives raise or lower the signal.

Read-out in assay [6]: Low-density lipoprotein receptor (LDLR), LDLR (gene 3949)
The assay is described as follows: BSK_CASM3C_LDLR: BioMAP Diversity Plus: CASM3C Assay for Low-density lipoprotein receptor (LDLR) Biomarker Activity (AID 2283045).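 Note: LDLR protein level on the cell surface quantified by ELISA.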 Conditions: primary human coronary artery smooth muscle cells; actives raise or lower the signal.

Read-out in assay [7]: Monocyte Chemoattractant Protein-1 (MCP1), CCL2 (gene 6347)
The assay is described as follows: BSK_CASM3C_MCP1: BioMAP Diversity Plus: CASM3C Assay for Monocyte Chemoattractant Protein-1 (MCP1) Biomarker Activity (AID 2283046).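 Note: MCP-1 level quantified by ELISA 24 h after dosing.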 Conditions: primary human coronary artery smooth muscle cells; actives raise or lower the signal.

Assay [8] can be described thus: BSK_CASM3C_Proliferation: Cell Proliferation Assessment in the BioMAP Diversity Plus: CASM3C Assay (AID 2283047).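 Note: sulforhodamine B total protein stain as relative cell number at 560 nm; sub-confluent cells exposed 48 h before staining; fitted both ways against DMSO so gain or loss of cell number.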 Conditions: primary human coronary artery smooth muscle cells.
Read-out in assay [9]: Monokine induced gamma interferon (MIG), CXCL9 (gene 4283)
The assay is described as follows: BSK_CASM3C_MIG: BioMAP Diversity Plus: CASM3C Assay for Monokine induced gamma interferon (MIG) Biomarker Activity (AID 2283048).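 Note: MIG protein level measured by ELISA.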 The conditions noted are these: primary human coronary artery smooth muscle cells; actives raise or lower the signal.

Read-out in assay [10]: serum amyloid A (SAA), SAA1 (gene 6288)
The assay is described as follows: BSK_CASM3C_SAA: BioMAP Diversity Plus: CASM3C Assay for serum amyloid A (SAA) Biomarker Activity (AID 2283049).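 Note: SAA protein level quantified by ELISA.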 The conditions noted are these: primary human coronary artery smooth muscle cells; actives raise or lower the signal.

Assay [11] can be described thus: BSK_CASM3C_SRB: Viability Assessment in the BioMAP Diversity Plus: CASM3C Assay (AID 2283050).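 Note: total protein by SRB staining as cytotoxicity measure in parallel cultures.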 The conditions noted are these: primary human coronary artery smooth muscle cells.
Read-out in assay [12]: Thrombomodulin, THBD (gene 7056)
Nature of the assay: BSK_CASM3C_Thrombomodulin: BioMAP Diversity Plus: CASM3C Assay for Thrombomodulin Biomarker Activity (AID 2283051).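 Note: thrombomodulin protein level measured by ELISA 24 h after dosing.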 Conditions: primary human coronary artery smooth muscle cells; actives raise or lower the signal.

Read-out in assay [13]: Tissue Factor, F3 (gene 2152)
Nature of the assay: BSK_CASM3C_TissueFactor: BioMAP Diversity Plus: CASM3C Assay for Tissue Factor Biomarker Activity (AID 2283052).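 Note: cell surface tissue factor protein level read by ELISA.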 The conditions noted are these: primary human coronary artery smooth muscle cells; actives raise or lower the signal.

Read-out in assay [14]: Interferon-gamma inducible Protein 10 (IP10), CXCL10 (gene 3627)
The assay is described as follows: BSK_hDFCGF_IP10: BioMAP Diversity Plus: hDFCGF Assay for Interferon-gamma inducible Protein 10 (IP10) Biomarker Activity (AID 2283053). Conditions: primary human foreskin fibroblasts; actives raise or lower the signal. A digest of the protocol:
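Human foreskin fibroblast primary cells (hDFCGF system) were dosed with chemical and assayed at 24 h; IP-10 measured by ELISA. Activity fitted bidirectionally relative to DMSO negative control as baseline.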

Read-out in assay [15]: Urokinase-type plasminogen activator receptor (uPAR), PLAUR (gene 5329)
The assay is described as follows: BSK_CASM3C_uPAR: BioMAP Diversity Plus: CASM3C Assay for Urokinase-type plasminogen activator receptor (uPAR) Biomarker Activity (AID 2283054).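 Note: cell-surface uPAR protein level quantified by ELISA.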 The conditions noted are these: primary human coronary artery smooth muscle cells; actives raise or lower the signal.

Read-out in assay [16]: Vascular cell adhesion molecule 1 (VCAM1), VCAM1 (gene 7412)
The assay is described as follows: BSK_CASM3C_VCAM1: BioMAP Diversity Plus: CASM3C Assay for Vascular cell adhesion molecule 1 (VCAM1) Biomarker Activity (AID 2283055).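 Note: VCAM-1 protein level quantified by ELISA on the cells.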 The conditions noted are these: primary human coronary artery smooth muscle cells; actives raise or lower the signal.

Read-out in assay [17]: Collagen III, COL3A1 (gene 1281)
The assay is described as follows: BSK_hDFCGF_CollagenIII: BioMAP Diversity Plus: hDFCGF Assay for Collagen III Biomarker Activity (AID 2283056). The conditions noted are these: primary human foreskin fibroblasts; actives raise or lower the signal. In a few lines:
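Cells: human foreskin fibroblasts, primary. Dosing followed by 24 h incubation, then ELISA for collagen III. Both increases and decreases scored relative to DMSO.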

Read-out in assay [18]: Epidermal growth factor receptor (EGFR), EGFR (gene 1956)
Nature of the assay: BSK_hDFCGF_EGFR: BioMAP Diversity Plus: hDFCGF Assay for Epidermal growth factor receptor (EGFR) Biomarker Activity (AID 2283057). The conditions noted are these: primary human foreskin fibroblasts; actives raise or lower the signal. A digest of the protocol: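 Primary human foreskin fibroblasts were exposed to compound for 24 h, after which cell-surface EGFR was quantified by ELISA. Activity was fitted bidirectionally against the DMSO negative control as baseline.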

Read-out in assay [19]: Interleukin-8 (IL8), CXCL8 (gene 3576)
The assay is described as follows: BSK_hDFCGF_IL8: BioMAP Diversity Plus: hDFCGF Assay for Interleukin-8 (IL8) Biomarker Activity (AID 2283058). The conditions noted are these: primary human foreskin fibroblasts; actives raise or lower the signal. In a few lines: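 IL-8 levels from compound-treated primary human fibroblasts were read by ELISA at 24 h, with DMSO serving as baseline for bidirectional fitting.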

The nature of assay [20]: BSK_hDFCGF_Proliferation: Cell Proliferation Assessment in the BioMAP Diversity Plus: hDFCGF Assay (AID 2283059).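 Note: curves fitted for both rise and fall of signal versus DMSO baseline.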 The conditions noted are these: primary human foreskin fibroblasts. In a few lines: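 Primary human foreskin fibroblasts, sub-confluent; […]; 10% TCA fix, 0.1% SRB stain, A560 total protein. Gain/loss fitted bidirectionally vs DMSO control.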

The source made the active and inactive calls. Rule for the calls: active = hit-call score of the fitted dose curve at least 0.9, where 1 is the maximum; inactive = score below 0.9.

Regarding `CCOP(=O)(OCC)Oc1cc(C)nc(C(C)C)n1`, the outcome in assay [1], in assay [2], in [3], in assay [4], in [5] and in assay [7] was inactive. Also, the result in assay [8], in assay [9], in assay [10], in assay [11], in assay [12] and in [13] was inactive. Further, the result in assay [14], in assay [15], in assay [16], in assay [18] and in assay [19] was inactive. The concentration at half-maximal activity (AC50) in assay [6] is 20 µM (active); in assay [17], 31.7 µM (active); in assay [20], 25.9 µM (active).
Turning to `CON=C(C(=O)OC)c1ccccc1CON=C(C)c1cccc(C(F)(F)F)c1`, the concentration at half-maximal activity (AC50) in [1] is 1.92 µM (active); in assay [7], 2.68 µM (active); in assay [8], 8.75 µM (active); in assay [16], 8.45 µM (active); in assay [17] it was 1.47 µM (active); in [18], 2.78 µM (active). Besides, the AC50 in assay [20] was 2.77 µM (active). For the same compound, the result in assay [2], in [3], in [4], in assay [5], in [6] and in assay [9] was inactive. In addition, the result in [10], in assay [11], in assay [12], in [13], in assay [14] and in [15] was inactive. In addition, the outcome in [19] was inactive.
As for `CSC1=N[C@@](C)(c2ccccc2)C(=O)N1Nc1ccccc1`, the result in assay [1], in assay [2], in assay [3], in assay [4], in assay [5] and in [6] was inactive. Further, the outcome in assay [7], in assay [9], in assay [10], in assay [11], in assay [12] and in assay [13] was inactive. The outcome in [14], in assay [15], in assay [16], in [18] and in assay [19] was inactive. Further, the AC50 is 11.5 µM (active) in assay [8] and 25 µM (active) in assay [17].
Turning to `CCCCOC(=O)[C@@H](C)Oc1ccc(Oc2ccc(C#N)cc2F)cc1`, the outcome in assay [1], in [2], in [3], in assay [4], in [5] and in [6] was inactive. In addition, the result in [7], in assay [8], in assay [9], in assay [10], in assay [11] and in assay [12] was inactive. Also, the result in assay [13], in assay [14], in [15], in [16], in [17] and in assay [18] was inactive. In addition, the result in [19] was inactive.
In the case of `CCOP(=S)(OCC)Oc1ccc2c(C)c(Cl)c(=O)oc2c1`, the result in assay [1], in assay [2], in assay [3], in [4], in [5] and in assay [6] was inactive. The result in [7], in assay [9], in [10], in [11], in assay [12] and in assay [13] was inactive. In addition, the result in assay [15], in assay [16], in assay [18] and in [19] was inactive. Besides, the AC50 is 20 µM (active) in [8], 27.9 µM (active) in assay [14] and 20 µM (active) in assay [17].
Regarding `CCC(=NOC/C=C/Cl)C1=C(O)CC(C2CCOCC2)CC1=O` (stereo not given), the outcome in assay [1], in assay [2], in assay [3], in assay [4], in [5] and in [6] was inactive. Moreover, the outcome in assay [7], in assay [8], in assay [9], in [10], in assay [11] and in assay [12] was inactive. The outcome in assay [13], in assay [14], in assay [15], in assay [16], in assay [18] and in [19] was inactive.
